What all share (assay): NCI-60 one-dose screen, 48 h (100 = growth as untreated, 0 = no growth, -100 = all killed)
Common to all, as to conditions: 10 µM unless noted

Assay [1] has as its system SR leukemia.
For assay [2], the system named is OVCAR-8 ovarian.
The subject of assay [3] is OVCAR-5 ovarian.
Assay [4] concerns OVCAR-4 ovarian.
Assay [5] concerns SK-OV-3 ovarian.
The test system of assay [6] is IGROV1 ovarian.
Assay [7] concerns OVCAR-3 ovarian.
Assay [8] concerns HS 578T breast.
Assay [9] concerns NCI/ADR-RES ovarian.
The subject of assay [10] is T-47D breast.
Assay [11] has as its system BT-549 breast.
The subject of assay [12] is MDA-MB-435 melanoma.
Assay [13] deals with SW-620 colon.
The test system of assay [14] is MCF7 breast.
Assay [15] concerns HCT-116 colon.
The subject of assay [16] is HCC-2998 colon.
The test system of assay [17] is KM12 colon.
The test system of assay [18] is RPMI-8226 leukemia.

This is part of a sample that, as a whole, favours compounds with a hit. Of some 83,000 tested, about 20% had one in any assay.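 Compound tested at a single concentration for 48 hours in 96-well plates; a percent growth value below 10 was scored as active.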 Values without a mark were called inactive. Calls of active or inactive are those of the source.

As to `CC(=O)OC(C)COc1ccc(-c2ccccc2)cc1` (centres undefined), the growth in assay [1] was 97.1%; in assay [2], 95.9%; in [3], 96.8%; in assay [4], 106%; in [5], 109%; in assay [6], 112%. For the same molecule, the growth in assay [7] was 107%; in [8] it was 103%; in assay [9] it was 118%; in assay [10], 88.6%; in assay [11] it was 98.6%; in assay [12], 98.6%. Also, the growth is 100% in assay [13]; 103% in assay [14]; 81.2% in assay [15]; 104% in [16]; 98.8% in [17].

In the case of `Cc1oc(-c2ccccc2Cl)cc1C(=O)Nc1ccc(S(N)(=O)=O)cc1`, the growth was 101% in assay [1]; 98.1% in assay [2]; 102% in assay [3]; 96.8% in [4]; 98.5% in [5]; 113% in assay [6]. The growth in assay [7] was 117%; in assay [8], 101%; in [9] it was 102%; in [10] it was 83.2%; in assay [11], 104%; in [12] it was 102%. The growth in assay [13] is 108%; in [14] it was 92.7%; in [15], 102%; in assay [16], 103%; in assay [17], 101%.

As for `O=C(O[C@@H]1Cc2c(O)cc(O)cc2O[C@@H]1c1cc(O)c(O)c(O)c1)c1cc(O)c2c(c1)OCO2`, the growth in assay [18] was 99.8%; in assay [2], 103%; in assay [3], 97%; in [4], 99.8%; in assay [5] it was 103%; in [6], 107%. Besides, the growth in assay [7] was 106%; in [8], 98.1%; in assay [9], 97.5%; in assay [10] it was 91.3%; in assay [11], 96.2%; in [12], 105%. Moreover, the growth in [13] is 106%; in assay [14], 100%; in [15], 86.3%; in assay [16], 104%; in assay [17] it was 101%.

`Nc1nc2c3ccncc3cc(-c3cccc(Cl)c3)c2c2cnccc12`: the growth in assay [18] was 5.57% (active); in [2], 24.1%; in assay [3] it was 61.2%; in [4], 65.6%; in assay [5] it was 61.9%; in assay [6] it was 59%. Also, the growth in assay [7] was 54.6%; in assay [8], 35.5%; in [9], 30.6%; in assay [10], 32%; in assay [11] it was 37%; in assay [12] it was 66.8%. In addition, the growth in [13] was 36.5%; in assay [14], 33.4%; in assay [15] it was 5.95% (active); in assay [16], 74.9%; in assay [17] it was 46.2%.

Take `CCC(CC)C(=O)OC(C)COc1ccc(C(C)(C)C)cc1` (centres undefined): the growth in [1] was 98.2%; in [2] it was 86.2%; in assay [3] it was 100%; in [4], 113%; in assay [5], 102%; in [6], 112%. The growth is 107% in [7]; 110% in [8]; 113% in assay [10]; 105% in assay [12]; 106% in [13]; 101% in assay [14]. Further, the figures for the growth in [15], in assay [16] and in assay [17] were 90.7%, 101% and 102%, respectively.

Consider `CC(C)(C)CC(C)(C)c1ccc(OCCOCC[N+](C)(C)CC(=O)[O-])cc1`, for which the growth in [1] was 94.8%; in [2], 105%; in assay [3] it was 102%; in [5], 109%; in assay [6], 100%; in [7], 113%. The growth in [8] was 114%; in assay [9], 111%; in assay [10], 103%; in [11], 125%; in assay [13], 101%; in assay [14], 105%. In addition, the growth is 107% in [15], 108% in [16] and 112% in [17].

Regarding `Cc1ccc2oc(=O)cc(-c3sc(N4CCCCC4)nc3-c3ccccc3)c2c1`, the growth in assay [18] is 99.9%; in [2] it was 98.4%; in assay [3], 102%; in [4] it was 92.4%; in [5], 86.9%; in [6], 59.9%. Further, the growth in assay [7] was 97.2%; in assay [8], 96.7%; in assay [9], 98.4%; in [10], 76.8%; in [11] it was 91.2%; in assay [12], 103%. For the same molecule, the growth was 96.5% in assay [13]; 70.5% in assay [14]; 89% in assay [15]; 99.3% in assay [16]; 94.8% in [17].

Regarding `COc1ccc(-c2nc3c(c(C)nn3-c3ccc(F)cc3)c(=O)[nH]2)cc1`, the growth was 89.8% in [18]; 60.7% in assay [2]; 85.9% in assay [3]; -39.3% (active) in [4]; 31.5% in [5]; 53.8% in assay [6]. Further, the growth in assay [7] is 55%; in assay [8] it was 63.4%; in [9] it was 63.9%; in [10], 20.2%; in assay [11] it was 76.3%; in [12] it was 74.7%. Also, the growth is 74.6% in assay [13]; 73.7% in [14]; 48.5% in assay [15]; 98.4% in [16]; 84.4% in assay [17].

For the molecule `COc1ccc(C2(Cl)c3ccccc3N(c3ccccc3)c3ccccc32)cc1`, the growth in assay [1] is 3.25% (active); in assay [2], 6.73% (active); in assay [3] it was 17%; in assay [4] it was 3.18% (active); in assay [5] it was -11.1% (active); in [6] it was 17.5%. The growth in [7] was -43.9% (active); in [8] it was -12.9% (active); in assay [9], 21.4%; in assay [10], 5.67% (active); in assay [11], 11.3%; in [12], -60.9% (active). In addition, the growth in [13] is 0.491% (active); in [14] it was -6.13% (active); in assay [15], -37.7% (active); in assay [16] it was -15.6% (active); in assay [17] it was 6.64% (active).

For `C#CCC(C)(O)/C=C/C1=C(C)CCCC1(C)C` (centres undefined), the growth was 107% in assay [1]; 101% in assay [2]; 88.7% in [3]; 107% in assay [4]; 92.3% in assay [5]; 102% in assay [6]. Besides, the growth in [7] was 106%; in assay [8], 108%; in assay [9], 99.8%; in assay [10], 83%; in [11], 87.6%; in assay [12] it was 103%. Further, the growth was 97.6% in [14], 82.6% in assay [15], 106% in assay [16] and 97.6% in [17].

In the case of `CCOc1ccc(NC(=O)c2ccoc2COc2ccccc2)cc1`, the growth in assay [18] was 91.8%; in [2] it was 104%; in assay [3] it was 103%; in assay [4], 101%; in [5], 106%; in [6] it was 93.5%. The growth in assay [7] is 109%; in assay [8], 105%; in [9], 102%; in [10], 108%; in assay [11] it was 109%; in assay [12] it was 103%. In addition, the growth in assay [13] was 104%; in assay [14] it was 95.9%; in assay [15] it was 93.6%; in assay [16] it was 109%; in assay [17], 98.8%.

As to `CN(CSc1ccc(Cl)cc1)c1ccc(CSc2ccc(Cl)cc2)cc1`, the growth in assay [18] is 18%; in assay [2], 93.3%; in [3] it was 120%; in [4], 67.9%; in assay [5], 108%; in assay [6], 42.9%. Further, the growth in assay [7] was 62.6%; in assay [8], 93.3%; in assay [9] it was 91.7%; in assay [10], 48.6%; in [11], 51.4%; in [12], 45.8%. For the same molecule, the growth is 67.5% in [13]; 51.8% in [14]; 58.1% in assay [15]; 85.3% in [16]; 46.1% in [17].

For `O=C1C=C(C(O)c2ccc(O)cc2)C(=O)c2ccccc21` (centres undefined), the growth in assay [1] is 87.7%; in [2], 104%; in [3], 99.7%; in assay [5] it was 85.8%; in assay [6], 86.3%; in assay [7], 96.2%. The growth in [8] is 120%; in [9], 105%; in assay [10] it was 80.2%; in assay [11], 88.1%; in assay [13] it was 97.4%; in [14], 94.1%. Besides, the figures for the growth in assay [15], in assay [16] and in [17] were 96.1%, 97% and 107%, respectively.

As to `N#CC1=C(N)Oc2c(c(N)nn2-c2ccccc2)C1c1ccc(Cl)cc1` (centres undefined), the growth in assay [1] was 95.8%; in [2] it was 95.4%; in assay [3], 102%; in [4] it was 105%; in assay [5] it was 81.7%; in assay [6], 84.5%. Further, the growth in assay [7] is 109%; in assay [8], 97%; in [9], 101%; in [10] it was 86.7%; in assay [11] it was 81.5%; in assay [12], 105%. Also, the growth in [13] is 98.1%; in assay [14], 98.7%; in assay [15], 96.2%; in assay [16], 113%; in assay [17], 104%.

Turning to `Cn1cc(-c2csc(-c3cn(CCCN4CCCCC4)c4ccc(F)cc34)n2)c2cccnc21`, the growth in assay [18] was 69.2%; in assay [2], 95.3%; in assay [3] it was 91.8%; in assay [4], 92.8%; in assay [5], 99.3%; in [6] it was 85.2%. For the same molecule, the growth in [7] is 93.2%; in assay [8], 82.5%; in [9], 89.5%; in assay [10], 92%; in assay [11], 71.3%; in [12], 71.3%. In addition, the growth in assay [13] is 89.7%; in assay [14], 78.6%; in assay [15] it was 88.2%; in assay [16], 102%; in assay [17], 94%.

`O=C(/C=C/c1ccc2ccccc2c1)Nc1ncc(Cc2ccccc2)s1`: the growth was 16.9% in [1]; 59.8% in assay [2]; 49.5% in assay [3]; -37.5% (active) in assay [4]; 87.8% in assay [5]; 55.6% in assay [6]. In addition, the growth was 10% in assay [7]; 29.2% in assay [8]; 32.3% in [9]; 25.7% in assay [10]; 72.5% in assay [11]; 66.1% in assay [12]. Besides, the growth in assay [13] is 42.6%; in [14] it was 50.3%; in assay [15], 21%; in assay [16], 92%; in assay [17], 64.4%.

In the case of `Cc1ccc(-c2ccc(/C=C(\C#N)c3nc(-c4ccco4)cs3)o2)cc1`, the growth in [1] is 89.8%; in assay [2] it was 99.8%; in assay [3] it was 77.5%; in assay [4] it was 28.1%; in assay [5], 101%; in assay [6], 63.5%. The growth in assay [7] was 112%; in [8], 107%; in [9], 103%; in [10] it was -22.8% (active); in assay [11] it was 103%; in assay [12], 98.6%. Besides, the growth in assay [13] is 99.8%; in [14] it was 14.5%; in assay [15] it was 98%; in assay [16], 54.8%; in assay [17] it was 61.2%.

Regarding `CC1(C)c2ccccc2C(=O)C1(Br)Cc1ccccc1` (centres undefined), the growth in [18] was 46.8%; in assay [2], 93%; in assay [3], 73.7%; in assay [4] it was 63.6%; in [5], 110%; in assay [6], 92.5%. In addition, the growth in assay [7] was 65.4%; in assay [8] it was 84.1%; in assay [9], 72.8%; in assay [10], 60.6%; in [11] it was 105%; in assay [12], 61.3%. The growth in assay [13] is 36.6%; in assay [14], 81.3%; in assay [15] it was 54.9%; in assay [16], 78.4%; in [17], 90.9%.

The values above are taken from PubChem BioAssay (NCI).
